# Measurements: PubChem BioAssay (NCI)
# Compounds without any hit were thinned out: in the full panel of roughly 83,000, 20% have a hit.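 How to read the values: 0–100, growth inhibition (40 = 60% inhibited); 0, no net growth; -100 to 0, cell death (-40 = 40% of starting cells died; -100 = all dead).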 Values without a mark were called inactive. Calls of active or inactive are those of the source. The calls were made as follows: active = growth percent below 10; inactive = the rest.
# Columns and labels:
# Assay in all cases: NCI-60 one-dose screen, 48 h (100 = growth as untreated, 0 = no growth, -100 = all killed)
# Settings in all cases: 10 µM unless noted
# SK-MEL-2 melanoma = system: SK-MEL-2 melanoma
# EKVX NSCLC = system: EKVX NSCLC
# SN12C renal = system: SN12C renal
# UO-31 renal = system: UO-31 renal
# TK-10 renal = system: TK-10 renal
# ACHN renal = system: ACHN renal
# A498 renal = system: A498 renal
# MOLT-4 leukemia = system: MOLT-4 leukemia
# SR leukemia = system: SR leukemia
# RPMI-8226 leukemia = system: RPMI-8226 leukemia
# OVCAR-8 ovarian = system: OVCAR-8 ovarian
# OVCAR-5 ovarian = system: OVCAR-5 ovarian
# OVCAR-4 ovarian = system: OVCAR-4 ovarian
# SK-OV-3 ovarian = system: SK-OV-3 ovarian
# IGROV1 ovarian = system: IGROV1 ovarian
# HS 578T breast = system: HS 578T breast
# NCI/ADR-RES ovarian = system: NCI/ADR-RES ovarian
# OVCAR-3 ovarian = system: OVCAR-3 ovarian
# CCRF-CEM leukemia = system: CCRF-CEM leukemia
SMILES,growth (SK-MEL-2 melanoma),growth (EKVX NSCLC),growth (SN12C renal),growth (UO-31 renal),growth (TK-10 renal),growth (ACHN renal),growth (A498 renal),growth (MOLT-4 leukemia),growth (SR leukemia),growth (RPMI-8226 leukemia),growth (OVCAR-8 ovarian),growth (OVCAR-5 ovarian),growth (OVCAR-4 ovarian),growth (SK-OV-3 ovarian),growth (IGROV1 ovarian),growth (HS 578T breast),growth (NCI/ADR-RES ovarian),growth (OVCAR-3 ovarian),growth (CCRF-CEM leukemia)
COc1cc2c(cc1OCCCCC(=O)Nc1ccc(-c3nc4ccccc4s3)cc1)N=C[C@@H]1CCCN1C2=O,-2.21% (active),2.66% (active),15.3%,-31.6% (active),-0.417% (active),1.84% (active),-79.3% (active),-31.7% (active),-55.4% (active),-58.3% (active),-8.71% (active),4.91% (active),-11.9% (active),22.4%,-17.1% (active),-37.5% (active),67.6%,,
COc1cccc(C2CC(c3cc(OC)c(OC)c(OC)c3)=NN2)c1 (centres undefined),94%,117%,91.8%,94.9%,106%,94.3%,82.2%,81.2%,9.95% (active),56.9%,92.9%,98.8%,85.5%,89.9%,99.4%,111%,63.4%,,
CCN(CC)c1ccc(C2CC(c3cc(OC)c(OC)c(OC)c3)=NN2)cc1 (centres undefined),27.6%,27.6%,47.2%,36.5%,77.8%,75.3%,-2.94% (active),7.4% (active),-10.8% (active),-13.1% (active),6.48% (active),40.6%,37.2%,5.94% (active),17.7%,-13.3% (active),-37% (active),,
COC1OCC(OS(=O)(=O)c2ccc(C)cc2)C(OC(=O)c2ccccc2)C1OC(=O)c1ccccc1 (centres undefined),36.1%,53.4%,74.3%,48.3%,88%,54%,87.4%,48.9%,39.6%,45.5%,69.3%,72.5%,57%,86.1%,37.8%,,-6.71% (active),-12.4% (active),
CC1(C)N=C(N)N=C(N)N1c1ccc(F)c(C(F)(F)F)c1,54.4%,65.2%,47.4%,41.8%,65.5%,36%,93.1%,,,50.4%,8.44% (active),41.8%,55.3%,60.5%,,99.3%,91.9%,53.9%,20.8%
Oc1ccc(Cl)cc1Sc1cc(Cl)ccc1O,94.1%,103%,86.3%,74.6%,104%,90.1%,,80.9%,90.4%,86.3%,90.8%,100%,70.2%,106%,,108%,101%,77%,96.7%
CC(C)(C)NC(C1=CC(C)(C)c2ccccc2C1=O)c1ccccc1 (centres undefined),-65.1% (active),-1.1% (active),-14.3% (active),-97.4% (active),-6.87% (active),-10.5% (active),45.1%,-47.4% (active),,-44.9% (active),-47.9% (active),-75% (active),-52.9% (active),29.2%,,46.4%,-43.3% (active),-92.5% (active),-5.2% (active)
N#Cc1c(N)nc2c(c1N)C(c1ccc(Cl)cc1)C1=C(CCCC1=O)N2c1sc2c(c1C#N)CCCC2 (centres undefined),95.8%,93.7%,95.4%,95.9%,89.2%,96.8%,100%,90%,41.8%,75.5%,84.4%,74.8%,89.9%,89.1%,89.6%,86.7%,81.1%,,
COc1ccc(-c2cnc(-c3ccc(F)cc3)[nH]2)cc1,113%,90.7%,99%,84.5%,230%,105%,97.1%,54.7%,-29.7% (active),44.5%,103%,116%,98.3%,121%,95.3%,99.2%,115%,91.3%,
COc1ccc(C2CC(c3cc(Cl)c(C)cc3OC)=NN2c2ccc(S(N)(=O)=O)cc2)cc1OC (centres undefined),95.8%,80.6%,87.4%,59.1%,113%,84%,112%,,,91%,73.8%,70.6%,87.8%,116%,79.1%,101%,77.2%,103%,
CN1C(=O)C2(SCC(C(=O)NCC(=O)OC(C)(C)C)N2C(=O)C2CCCCC2)c2ccccc21 (centres undefined),86.9%,96.6%,99.2%,84%,103%,99.8%,83.5%,92.6%,110%,90.5%,96%,104%,100%,99.8%,101%,97.5%,97.7%,107%,
CCCCCCCCCCCC(=O)OCCNC(=O)C[n+]1ccccc1,97.7%,91.8%,102%,83%,101%,99.9%,,104%,104%,100%,97.4%,113%,105%,96.7%,,139%,113%,115%,
CC(=O)O[C@@H]1[C@@H](OC(C)=O)[C@H](OC(C)=O)CO[C@H]1Nc1cccc2ccccc12,82.3%,99.8%,94.3%,62.4%,115%,98.8%,101%,,,87.9%,102%,100%,103%,105%,97.9%,96.3%,95.9%,95.7%,71.7%
CCOC(=O)c1cnc2c(OC)ccc(OC)c2c1Cl,127%,115%,110%,88.3%,106%,100%,91.8%,113%,115%,100%,101%,109%,113%,100%,117%,,110%,108%,
CC(=O)c1cc2c(N)c(C(=O)Nc3cccc(Cl)c3)sc2nc1C,39%,76.5%,92.6%,78.7%,90.4%,93%,37.4%,73.4%,66.1%,76.7%,83.5%,113%,84.3%,51.3%,92.3%,83.2%,79.5%,92.8%,
CCc1cccc(-c2ccccc2)c1,116%,102%,99.5%,87.8%,106%,108%,,88%,52.4%,80.5%,101%,104%,101%,103%,107%,,111%,109%,8.01% (active)
COc1ccc2c(c1)nnn1c3ncccc3c(N=O)c21,-65.9% (active),15%,-80.4% (active),-99.3% (active),-15.1% (active),-30.8% (active),31.9%,-55.6% (active),,-56.2% (active),-30.3% (active),-0.558% (active),9.93% (active),9.38% (active),,-29.7% (active),-8.17% (active),-91.3% (active),-22.8% (active)
